Assay results taken from PubChem BioAssay AID606 (Columbia University Molecular Screening Center, 2007).
Fewer than 10 of roughly 52,000 compounds were called active.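 The calls were made as follows: active = IC50 under 40 µM in the dose-response test; inactive = IC50 of 40 µM or more, or never dose-tested.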 Only a sample is shown.

target: Tyrosine-protein phosphatase non-receptor type 22 (Homo sapiens) (UniProt Q9Y2R2); experiment: LYP phosphatase inhibitors, primary screen, biochemical, DiFMUP fluorescence, recombinant catalytic domain, 10 µM (AID 606); details: at 10 µM, stronger effect = higher value
Sequence (Q9Y2R2 whole entry, looked up, the tested form may be a part): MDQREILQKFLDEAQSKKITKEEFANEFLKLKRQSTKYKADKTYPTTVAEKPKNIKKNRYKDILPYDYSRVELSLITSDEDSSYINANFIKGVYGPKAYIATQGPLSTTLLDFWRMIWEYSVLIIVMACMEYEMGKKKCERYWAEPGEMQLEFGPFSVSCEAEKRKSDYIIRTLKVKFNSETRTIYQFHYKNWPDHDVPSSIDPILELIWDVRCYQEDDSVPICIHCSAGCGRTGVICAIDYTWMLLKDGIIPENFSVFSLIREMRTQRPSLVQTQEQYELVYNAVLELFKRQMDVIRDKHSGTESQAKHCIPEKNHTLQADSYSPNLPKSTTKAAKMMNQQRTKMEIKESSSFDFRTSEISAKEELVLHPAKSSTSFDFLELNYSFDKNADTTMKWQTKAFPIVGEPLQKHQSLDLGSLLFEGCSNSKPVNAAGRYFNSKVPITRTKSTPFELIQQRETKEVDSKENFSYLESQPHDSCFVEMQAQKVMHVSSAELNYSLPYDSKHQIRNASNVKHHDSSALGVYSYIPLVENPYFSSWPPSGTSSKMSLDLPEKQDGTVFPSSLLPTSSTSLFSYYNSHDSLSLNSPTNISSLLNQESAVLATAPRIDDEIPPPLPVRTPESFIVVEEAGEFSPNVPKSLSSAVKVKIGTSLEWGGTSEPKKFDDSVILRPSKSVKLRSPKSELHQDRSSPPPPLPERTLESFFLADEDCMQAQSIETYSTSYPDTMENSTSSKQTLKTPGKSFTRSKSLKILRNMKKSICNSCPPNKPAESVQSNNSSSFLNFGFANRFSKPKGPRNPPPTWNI

inhibition, inactive:
COc1ccccc1-n1c(CNc2c(C)cccc2C)nnc1SCC(=O)N1CCOCC1 19.1%
Cc1ccc(-n2c(N)c(C(=O)N3CCOCC3)sc2=S)cc1 15.3%
O=C1CC(c2ccc3c(c2)OCO3)Sc2nc3ccccc3n21 (stereo unspecified) 11.4%
CCCCN(CCCC)Cc1ccc(N)cc1 3.2%
COc1ccccc1OCc1nc(C#N)c(N2CCC(C(N)=O)CC2)o1 6.04%
COc1nc(Nc2ccc(-c3nc4ccccc4o3)cc2)nc(N2CCOCC2)n1 9.06%
O=C(C1CCN(S(=O)(=O)c2cccc3cccnc23)CC1)N1CCc2ccccc21 2.25%
CCCCn1c(SCC(=O)N2CCCCC2)nc2cc(S(N)(=O)=O)ccc21 17.2%
C=CCNc1nc(NCCN2CCOCC2)nc(OC)n1 7.44%
COC(=O)c1c(NC(=O)CC2SCC(C(=O)OC)NC2=O)sc2c1CCCC2 (stereo unspecified) -6.67%
Cc1onc(-c2ccccc2)c1C(=O)Nc1nc(-c2ccc(F)c(F)c2)cs1 13.4%
CN(C)S(=O)(=O)N1CCN(CC(O)COc2ccc(C(=O)c3ccccc3)cc2)CC1 (stereo unspecified) 10.5%
CCOC(=O)N1CCN(Cc2nc3c(c(=O)n(C)c(=O)n3C)n2Cc2cccc3ccccc23)CC1 7.1%
Nc1c(S(=O)(=O)c2cccs2)c2nc3ccccc3nc2n1/N=C/c1cccc(O)c1 13.6%
O=C(NCc1ccco1)C1CCCN(S(=O)(=O)c2ccc(-n3cnnn3)cc2)C1 (stereo unspecified) 12%
CC(=O)OCP(C)(=O)COC(C)=O 5.43%
CCN(CC)CCOC(=O)c1ccc(N=CC2=C(O)CC(C)(C)CC2=O)cc1 4.23%
Cc1c(N2C(=O)C(C)SC23C(=O)Nc2ccccc23)c(=O)n(-c2ccccc2)n1C (stereo unspecified) 4.85%
COc1ccc(C)cc1NC(=O)C1CCCN1S(=O)(=O)c1ccc2c(c1)CCC(=O)N2 (stereo unspecified) 12%
CCN(CC)c1ccc(NC(=O)c2ccco2)c(C)c1 15.3%
CCc1ccc2[nH]c(=O)c(CN(CCN(C)C)C(=O)Nc3ccccc3OC)cc2c1 -7.1%
CCOC(=O)C1CCN(C(=O)CN(C)S(=O)(=O)c2cc(C)ccc2OC)CC1 -35.9%
CCC12CC3CC(C1)CC(C(=O)Nc1nn[nH]n1)(C3)C2 11.3%
CCN1C(=O)c2cccc3c(S(=O)(=O)Nc4c(C)n(C)n(-c5ccccc5)c4=O)ccc1c23 -6.68%
COC(=O)C1=C(C)NC(=O)CC1c1cccc(OC)c1OC (stereo unspecified) -0.77%
Cn1c(SCC(=O)Nc2ccc3c(c2)oc2ccccc23)nnc1-c1ccccc1 -0.68%
CCCC(=O)C1=C(c2ccccc2)C(C#N)(C#N)C(C#N)=C1N 12%
Cc1ccc(N(CC(=O)Nc2ccc(S(=O)(=O)N3CCOCC3)cc2)S(C)(=O)=O)cc1C 5.91%
CCOC(=O)CSc1nc2c(c(=O)[nH]c(=O)n2C)n1CCc1ccccc1 12%
CC(=O)NC12CC3CC(C1)CC(C(=O)OCC(=O)Nc1ncc(Cl)c(C)c1Cl)(C3)C2 3.56%
O=C1c2ccccc2S(=O)(=O)N1CC(O)COc1ccc(Cl)cc1 (stereo unspecified) 5.66%
CCCCCC(=O)Nc1ccc(N2CCN(S(C)(=O)=O)CC2)cc1 8.48%
CCn1cc(C(=O)NCc2ccco2)c(=O)c2cc(S(=O)(=O)N3CCC(C)CC3)ccc21 2.74%
COC(=O)CSc1nc2c(c(=O)n(C)c(=O)n2C)n1CCCc1ccccc1 4.4%
CCN1C(=O)c2cccc3c(S(=O)(=O)NCCCN4CCOCC4)ccc1c23 8.51%
Cc1cc(NC(=O)COc2cccc(C)c2C)no1 11.1%
Cn1c(SCC(N)=O)nnc1C1CCN(C(=O)NCc2ccccc2)CC1 11.9%
CCOC(=O)c1ccc(-c2n[nH]c(=O)c3ccccc23)cc1 -0.81%
Cc1ccc2c(c1)N(CC(=O)NCc1cccs1)C(=O)CO2 7.47%
O=C(OCN1C(=O)c2ccccc2C1=O)c1cccs1 8.67%
O=C(NCCCc1ccccc1)C1CCN(c2nnc(-n3cccc3)s2)CC1 1.14%
Cn1c(=O)c2cc(S(=O)(=O)N3CCN(c4cccc(C(F)(F)F)c4)CC3)ccc2n(C)c1=O 3.54%
CCn1c(COc2cccc(C)c2)nnc1SCC(=O)Nc1cccc(C(=O)O)c1 7.81%
O=C(CCS(=O)(=O)Cc1ccccc1)N1CCN(Cc2ccccc2)CC1 -7.91%
Cc1cc(Nc2cccc(Cl)c2)n2ncnc2n1 -9.28%
COc1ccc(C(=O)NC2(C(F)(F)F)N=C3SCCN3C2=O)cc1 (stereo unspecified) 96.1%
CCOC(=O)N1CCC(n2c(=S)[nH]c3cc(OC)c(OC)cc3c2=O)CC1 -14.3%
COc1cc2c(cc1OC)CN(C(=O)Cc1ccc(OC)c(S(=O)(=O)N3CCOCC3)c1)CC2 1.37%
CCOc1cc(C#N)c(NC(=O)c2ccco2)cc1OCC 7.92%
Cn1nc(-c2ccc(C(=O)Nc3cccnc3)cc2)c2ccccc2c1=O 13.4%
Cc1ccnc(NC(=O)Nc2cccc(F)c2)c1 -13.1%
O=c1c2cc(N3CCOCC3)ccc2[nH]c(=S)n1CCCN1CCCCC1 7.14%
COCCn1nnnc1C(c1ccc(OC)cc1OC)N1CCN(c2ccccc2)CC1 (stereo unspecified) 7.1%
COCCN(CCOC)C(=O)c1c[nH]c2ccc(S(=O)(=O)N(C)c3ccc(F)cc3)cc2c1=O -2.71%
C/C=C/c1ccc(OCCCCN2C(=O)NC(C)(C)C2=O)c(OC)c1 0.22%
CCOC(=O)c1cc2c(=O)n3cccc(C)c3nc2n(Cc2ccco2)c1=NC(=O)c1cccnc1 12.3%
CCC(C)NC(=O)CN(c1ccc(OC)cc1)S(=O)(=O)c1ccc(NC(C)=O)cc1 (stereo unspecified) -3.53%
CC1CCCCN1CCNC(=O)Cn1nc(-c2ccccc2)ccc1=O (stereo unspecified) -5.86%
CCOC(=O)N1CCC(NC(=O)CCC(=O)N2CC(C)Oc3ccccc32)CC1 (stereo unspecified) 4.49%
COCCn1cc(C(=O)N2CCCC(C)C2)c2c3ccccc3n(C)c2c1=O (stereo unspecified) 8.11%
CCn1c(SCC(=O)Nc2ccc(C(C)=O)cc2)nc2ccccc21 9.9%
CC(C)C(NC(=O)C1CCCCC1)C(=O)Nc1ccc2c(c1)OCCO2 (stereo unspecified) 5.06%
Cc1cc(C)nc(N2CCN(c3ncnc4c3cnn4Cc3ccc(Cl)cc3Cl)CC2)n1 0.3%
Cc1c(C(=O)N2CCOCC2)oc2ccc(S(=O)(=O)N3CCCCCC3)cc12 1.73%
C=CCn1c(C)nc2c(c1=O)c1nc3ccccc3nc1n2-c1ccc(C)cc1 20.7%
Cc1ccc(C2CC(c3ccccc3C)n3nc(N)nc3N2)cc1 (stereo unspecified) 1.78%
O=C(c1ccccc1)c1coc2ccc(O)c(CN3CCOCC3)c12 4.43%
CCn1c(SCCC#N)nnc1-c1ccncc1 5.61%
COC(=O)C1C(=O)C2=C(CC1C)NC(C)=C(C(=O)OC(C)C)C2c1ccc(OC)c(O)c1 (stereo unspecified) 8.85%
CCOn1c(=O)c(-c2cc3ccccc3o2)[n+]([O-])c2ccccc21 7.2%
N#C/C(=C\c1ccc[nH]1)S(=O)(=O)c1ccccc1 1.07%
Cc1cccc(-c2noc(C3CCCCC3)n2)c1 15.8%
CCOc1ccc(C(=O)NCCCN(CC)CC)cc1 16.6%
CCC1CCCCN1C(=O)Cn1c(=O)oc2ccccc21 (stereo unspecified) -4.33%
Cc1ccc(NC(=O)N(Cc2cc3cc(C)cc(C)c3[nH]c2=O)CC2COCCO2)cc1 (stereo unspecified) 1.86%
CC(C)CN1C(=O)NC(NC(=O)c2cccs2)(C(F)(F)F)C1=O (stereo unspecified) -4.34%
CCOc1ccccc1N(C(=O)Cn1nnnc1-c1ccc(C)o1)C(CC)C(=O)NC(C)(C)C (stereo unspecified) 7.35%
O=C(NCc1ccccc1)N(Cc1nc2ccccc2c(=O)[nH]1)C1CCCC1 12.2%
Fc1ccccc1N1CCN(c2nc3ccccc3n3nnnc23)CC1 0.81%
CN(C(=O)COC(=O)c1nc(-c2ccccc2)n(-c2ccccc2)n1)C1CCS(=O)(=O)C1 (stereo unspecified) 23.8%
C=CCc1cccc(CNc2nc3ccccc3n2CC)c1O 8.31%
O=C(O)CCc1ccc(-c2ccccc2)n1NC(=O)c1ccco1 13.5%
CC1CN(C(=O)c2cc3c(=O)n4ccccc4nc3s2)CC(C)O1 (stereo unspecified) 14.8%
CC(C)CC(=O)NC1(C(F)(F)F)C(=O)Nc2c1c(=O)n(C)c(=O)n2C (stereo unspecified) 1.85%
COc1ccc(C)cc1NC(=O)CN1CCN(c2ccccc2F)CC1 9.06%
Cc1nn2c3c(cnc2c1-c1ccccc1)C(=O)CC(c1ccco1)C3 (stereo unspecified) 3.63%
COc1nc(C)nc2c1sc(=S)n2C -1.82%
Cn1c(=O)c2c(nc(N3CCOCC3)n2Cc2c(F)cccc2Cl)n(C)c1=O 4.34%
COC(=O)COC(=O)c1ccc(-n2nnnc2SC)cc1 10.7%
O=C(CCn1c(=O)oc2ccccc21)N1CCN(C(c2ccccc2)c2ccccc2)CC1 5.67%
O=C(Oc1ccc(OC(=O)c2ccncc2)cc1)c1ccncc1 8.57%
